# Source: PubChem BioAssay AID2314 (National Center for Advancing Translational Sciences (NCATS), 2010)
# Hit rate of the full screen: of about 300,000 compounds, about 37,000 (12%) were called active. The sample holds actives, similar compounds and a random draw of the others, so the mix is not that of the screen. Rule as the data show it: active = max response mostly above about 13% (no sharp cut-off); inactive = mostly below about 14%.
# Assay: Cycloheximide Counterscreen for Small Molecule Inhibitors of Shiga Toxin; also: read at 38.3 µM for the half of the compounds with a filed dose; 0% is about no effect
# Details: cell reporter, cycloheximide protein synthesis inhibition counterscreen; stronger effect = higher value
row,SMILES,max response
1,CCCCCOC(=O)NCCOC(=O)Nc1ccc(C(=O)OCC)cc1,-1.37% (inactive)
2,C=CCc1cccc(/C=N/NC(=O)COc2ccc(-n3cnnn3)cc2)c1O,7.64% (inactive)
3,C[C@H](NC(=O)OC(C)(C)C)c1nnc(SCC(N)=O)o1,1.54% (inactive)
4,Cn1c(=O)c2c(nc(OCc3cccnc3)n2Cc2ccccc2)n(C)c1=O,14.9% (active)
5,CC(=O)Nc1ccc(N2C(=O)C3C4C=CC(CC4)C3C2=O)cc1 (centres undefined),3.43% (inactive)
6,CCOc1ccc2c(=O)c(-c3ccc4c(c3)OCCCO4)c(C)oc2c1,7.6% (inactive)
7,COc1ccc(-c2nc3n(c(=O)c2C#N)CCS3)c(OC)c1,-3.87% (inactive)
8,Cc1nn(CC(=O)Nc2nc3ccccc3s2)c(C)c1[N+](=O)[O-],16.7% (inactive)
9,O=C(N/N=C/c1ccc(O)c2ccccc12)c1cccnc1,15.4% (inactive)
10,O=C(NCCCN1CCCCC1)C1CCCN(c2ncnc3c2nc2n3CCCCC2)C1 (centres undefined),-1.32% (inactive)
11,COc1cc(C(=O)N2CCOCC2)cc(OC)c1OC,-5.91% (inactive)
12,Cc1ccc(CC2CC(=O)N(c3cc(C)ccc3C)C2=O)cc1 (centres undefined),-1.67% (inactive)
13,Oc1ccc(/C=N/Nc2ccc(C(F)(F)F)cn2)cc1O,57.2% (active)
14,Cc1ccc(NC(=S)N(CCCN2CCCC2)Cc2cccn2Cc2ccc(Cl)cc2)cc1,-7.32% (inactive)
15,COc1ccc(C2=NS(=O)(=O)N(C)C(C(=O)N(C)Cc3ccccc3)=C2)cc1,-2.93% (inactive)
16,CCCCC(=O)Nc1nnc(S(=O)(=O)N(C)Cc2ccco2)s1,12% (inactive)
17,CCC(=O)N(Cc1cc2ccccc2[nH]c1=O)c1ccc(OC)cc1,-1.99% (inactive)
18,CN1C(=O)/C(=C/C=C2\SCCN2C)OC1=S,37.4% (active)
19,O=C(CN1CCc2cc3c(cc2C1)OCCCO3)Nc1ccccc1,5.97% (inactive)
20,CC(=O)c1sc(NC(=O)c2cccc3ccccc23)nc1C,35.9% (active)
21,CCCc1nc2ccccc2c(=O)n1/N=C/c1ccc(O)c(O)c1,-1.03% (inactive)
22,CC(C)NC(=O)c1ccc(Cl)cc1Cl,8.78% (inactive)
23,COc1ccccc1N1CCN(C(=O)c2c(-c3c(Cl)cccc3Cl)noc2C)CC1,-1.33% (inactive)
24,CCSc1ncc(Cl)c(C(=O)Nc2cc(C)ccc2C)n1,-0.976% (inactive)

row,SMILES,max response
1,O=C(O)c1ccc(N/N=C/c2ccc3ncccc3c2)cc1,40% (active)
2,CCOC(=O)N1CCN(CC(=O)Nc2cc(C)nn2-c2nc3ccccc3s2)CC1,2.1% (inactive)
3,COc1ccc(C(=O)NNS(=O)(=O)c2ccc(C)cc2)cc1,-1.39% (inactive)
4,COc1ccc(N(CC(=O)Nc2cccc3ccccc23)S(C)(=O)=O)c(OC)c1,-1.55% (inactive)
5,Cc1cc(N(C)C)nc(Cl)n1,-9.03% (inactive)
6,COCCn1c(SCC(=O)Nc2ccccc2F)nc2c(c1=O)SCC2,8.88% (inactive)
7,O=C(CN1CCCCCC1)Nc1ccc(Cl)cc1F,8.65% (inactive)
8,Cc1ccc(SCCSc2ncccn2)cc1,44.5% (active)
9,N#C/C=C1\Sc2ccccc2C(=O)N1CC(=O)N1CCN(S(=O)(=O)c2ccccc2)CC1,27.7% (active)
10,COc1cccc(CC(=O)Nc2nc(-c3ccc(OC)c(OC)c3)cs2)c1,-5.12% (inactive)
11,O=C(NC1CCN(Cc2ccccc2)CC1)c1ccc(Oc2cc(Cl)cc(Cl)c2)o1,-0.55% (inactive)
12,CC1CC(C)CN(c2ccc(S(=O)(=O)N3CCOCC3)cc2)C1 (centres undefined),7.13% (inactive)
13,CC(=O)c1cccc(-n2nnnc2SCC(=O)NNC(=O)C2CCCCC2)c1,0.0917% (inactive)
14,CC(=O)Nc1ccc(S(=O)(=O)N2CCN(C(=O)c3ccccc3F)CC2)cc1,6.62% (inactive)
15,CCOC(=O)c1ccccc1NC(=O)CSc1nc2ccccc2c(=O)[nH]1,-3.39% (inactive)
16,CNC(=O)NCCN1CCCC1=O,-5.85% (inactive)
17,O=C(NCCCN1CCOCC1)c1ccccc1NS(=O)(=O)c1ccc(F)cc1,16.7% (active)
18,CCCCOc1ccc(C(=O)NCc2ccncc2)cc1,4.92% (inactive)
19,COc1ccc(OCC(=O)NNC(=O)c2cccc(C)c2)cc1,-1.89% (inactive)
20,Cc1ccc(-n2c(SCC(=O)NCCC3=CCCCC3)nc3n[nH]c(C)c3c2=N)cc1Cl,-7.25% (inactive)
21,CN(CC(=O)O)S(=O)(=O)c1ccc2oc3ccccc3c2c1,1.18% (inactive)
22,Cc1ccc(-c2nc(CSCC(=O)NC3CCN(Cc4ccccc4)CC3)c(C)o2)cc1,-6.12% (inactive)
23,Cc1cc(-c2ccc(C)c(S(=O)(=O)Nc3ccc(S(N)(=O)=O)cc3)c2)on1,4.89% (inactive)
24,Cc1cccc2c1-c1sc(C(=O)NCCCN3CCc4ccccc4C3)cc1CO2,1.19% (inactive)

row,SMILES,max response
1,C/C(N)=C(/C#N)C(=O)COC(=O)c1cc(-c2ccc(C)cc2)nc2ccccc12,32.1% (active)
2,CCC(CC)C(=O)Nc1c2c(nn1-c1ccc(C)cc1)CS(=O)(=O)C2,-1.32% (inactive)
3,COc1cc(OC)cc(C(=O)N[C@H](C(=O)Nc2nc3ccccc3[nH]2)C(C)C)c1,0.422% (inactive)
4,CCCc1ccc(C(=O)[C@@H]2[C@@H](C(C)=O)N3c4ccc(F)cc4C=C[C@@H]3[C@@]23C(=O)Nc2ccccc23)cc1,-1.55% (inactive)
5,CCOC(=O)NC(=O)/C(C#N)=C\c1ccccc1,-1.84% (inactive)
6,COCCNC(=O)Nc1ccc2nc(-c3ccco3)c(-c3ccco3)nc2c1,-4.08% (inactive)
7,CCCC(C)NC(=O)C1CCN(C(=O)C2CC(=O)N(c3ccc(C)cc3)C2)CC1 (centres undefined),-4.68% (inactive)
8,COc1cccc(NC(=O)COC(=O)CCOc2ccccc2OC)c1,-1.24% (inactive)
9,Cc1cc(SCC(=O)c2ccccc2)nc(SCC(=O)c2ccccc2)n1,6.74% (inactive)
10,O=C(Nc1ccccc1-c1ccccc1)c1ccccc1[N+](=O)[O-],-3.24% (inactive)
11,Brc1ccc(C2CC(c3ccccc3)=Nc3ccccc3N2)cc1 (centres undefined),43.8% (active)
12,CSc1cccc(NC(=O)CSc2ccccc2)c1,39.6% (active)
13,COc1cc(OC)cc(C(=O)Nc2nnc(SCC(=O)NCC3CCCO3)s2)c1 (centres undefined),5.61% (inactive)
14,COc1ccc2cc1Oc1ccc(cc1)C[C@H]1c3cc(c(OC)cc3CCN1C)Oc1c(O)c(OC)cc3c1[C@H](C2)N(C)CC3,-1.4% (inactive)
15,O=C(Nc1cc(-c2nc3ncccc3o2)ccc1Cl)c1ccco1,7.89% (inactive)
16,O=C(OCCN1C(=O)c2ccccc2C1=O)Oc1ccccc1,-5.45% (inactive)
17,COc1cccc(-c2cc3nc4c(c(N5CCC6(CC5)OCCO6)n3n2)CCCC4)c1,24.2% (active)
18,O=C(CSc1ccccn1)Nc1nc2c(ccc3ccccc32)s1,15% (inactive)
19,CCCC(=O)Nc1ccc2c(c1)nc(CCNC(=O)c1ccco1)n2C,-0.909% (inactive)
20,Cc1ccc(C)c(S(=O)(=O)N2CCN(C(=O)Nc3ccccc3)CC2)c1,-1.4% (inactive)
21,CCC(CC)c1nnc(NC(=O)c2nn(C)c(=O)c3ccccc23)s1,-3.83% (inactive)
22,CCCCc1ccc(NC(=S)NCCCN2CCOCC2)cc1,12% (inactive)
23,O=C(Nc1ccc2sc3ccccc3c(=O)c2c1)c1ccccc1Cl,40.4% (active)
24,COc1ccc(/C(N)=N/OC(=O)Cc2ccccc2)cc1,46.9% (active)

row,SMILES,max response
1,Cc1onc(-c2ccccc2Cl)c1C(=O)OCC(=O)c1ccccc1,38.6% (active)
2,CSc1ccccc1C(=O)Nc1cccc(C(C)=O)c1,11.9% (inactive)
3,Cc1cc(C2=NNC(=Nc3ccc(S(=O)(=O)N4CCOCC4)cc3)SC2)c(C)n1CC1CCCO1 (centres undefined),19.4% (inactive)
4,COc1ccc(S(=O)(=O)N2CCOC2CNC(=O)C(=O)NCc2ccc(F)cc2)cc1 (centres undefined),-1.46% (inactive)
5,COc1ccccc1C(=O)CSc1cccc[n+]1[O-],9.7% (inactive)
6,CC1(C)Cc2cccc(OCC(=O)NCc3ccccc3)c2O1,-11.4% (inactive)
7,CCN(CC)S(=O)(=O)c1cccc(C(=O)Nc2ccccc2)c1,17.1% (active)
8,Cc1cccc(N2CCN(C(C)C(=O)N3CCc4ccccc43)CC2)c1C (centres undefined),-5.33% (inactive)
9,Cc1cccc(N2CCN(C(=O)c3cnn4c(C(F)F)cc(-c5ccccc5)nc34)CC2)c1C,-1.97% (inactive)
10,C=CCSc1nc(N)cc(=O)[nH]1,13.9% (inactive)
11,O=C(O)c1ccc2c(=O)n3c(nc2c1)/C(=C/c1ccc(OC(F)F)cc1OC(F)F)CC3,1.3% (inactive)
12,Cc1cc(=O)oc2c3c(cc(OCC(=O)NCc4ccccn4)c12)OC(C)(C)CC3,-2.86% (inactive)
13,CC(C)C(NS(=O)(=O)c1cccs1)C(=O)Nc1nc(C(C)(C)C)cs1 (centres undefined),-2.46% (inactive)
14,Oc1ccc(Cl)cc1/C=N/c1nc2ccccc2[nH]1,23.3% (inactive)
15,CNC(=O)c1ccc(NC(=O)c2cccc(C(F)(F)F)c2)cc1,8.58% (inactive)
16,CCC(C)N1CC(=O)N2Cc3[nH]c4ccccc4c3C[C@H]2C1=O (some centres undefined),-5.44% (inactive)
17,Cc1cc(C)c2nc(-c3ccco3)cc(C(=O)O)c2c1,0.856% (inactive)
18,CC(C)COP(=O)(c1ccc(N(C)C)cc1)C(Nc1ccccc1)c1cccnc1 (centres undefined),-7.16% (inactive)
19,COc1ccc(/C=C2\CCCC3C2=NN(C(=O)c2scnc2C)C3c2ccc(OC)cc2)cc1 (centres undefined),11.8% (inactive)
20,CCCCCn1c(=O)c(C(=O)NCc2ccccn2)c(O)c2ccccc21,-1.8% (inactive)
21,c1ccc2sc(NN=C3CCCC3)nc2c1,38.7% (active)
22,COc1ccc(NC(=S)N2CCc3cc(OC)c(OC)cc3C2)cc1,14.2% (inactive)
